Measurements reported in PubChem BioAssay (Tox21).
Records with an inconclusive call do not appear. A call without a number means that no potency is given here. Active and inactive are the calls of the source. Calls come from the whole dose curve; as a rule, active = well fitted activation curve with a large enough effect in the repeat runs; inconclusive = weak or mixed curves; inactive = no such curve, though single readings can be large or run the other way. Positions of bridges follow the written chain, without caps; N, C: chain ends. Non-standard residues stand in square brackets, D forms with d. Residues, ends and D or L forms follow the SMILES beside them. *: point of attachment. X2 = CC[C@H](C)CCCCC(=O)*; Dab = NCC[C@H](N)C(=O)O
Potency is the fitted concentration of half-maximal effect.

Experiment: qHTS assay for small molecules that induce genotoxicity in human embryonic kidney cells expressing luciferase-tagged ATAD5 (AID 651632); note: nearly all actives have a fitted effect of over 15% in size
Conditions: HEK293T ATAD5-luciferase induction, 16 h; series mostly up to 83.3 µM
Summary of the method: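 Reporter cells (HEK293T) express luciferase-tagged ATAD5, a protein that accumulates after DNA damage. Treat 16 hr at 37C/5% CO2, add Amplite, wait 30 min at RT, and read luminescence.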
With `C[C@]12C=CC(=O)N[C@@H]1CC[C@@H]1[C@@H]2CC[C@]2(C)[C@@H](C(=O)Nc3cc(C(F)(F)F)ccc3C(F)(F)F)CC[C@@H]12` the Potency was “inactive”. In the case of `COc1ccc(C(=O)CCC(=O)O)c2ccccc12`, the Potency is reported as “inactive”. For `COc1ccc2cc([C@H](C)CO)ccc2c1`, the Potency was “inactive”. In the case of `Cn1c(=O)c2c(ncn2CCOC(=O)C(C)(C)Oc2ccc(Cl)cc2)n(C)c1=O`, the Potency is reported as “inactive”. With `CCCCCC(O)/C=C/C=O` (centres undefined) the Potency was “inactive”. With `CCC(C)[C@H]1O[C@]2(C=C[C@@H]1C)C[C@@H]1C[C@@H](C/C=C(\C)[C@@H](O[C@H]3C[C@H](OC)[C@@H](O[C@H]4C[C@H](OC)[C@H](NC(C)=O)[C@H](C)O4)[C@H](C)O3)[C@@H](C)/C=C/C=C3\CO[C@@H]4[C@H](O)C(C)=C[C@@H](C(=O)O1)[C@]34O)O2` (some centres undefined) the Potency was “inactive”. In the case of `CC1(C)N=C(N)N=C(N)N1c1ccc(Cl)cc1`, the Potency is reported as “inactive”. For `CN(C)C(=O)CCSC(SCCC(=O)O)c1cccc(/C=C/c2ccc3ccc(Cl)cc3n2)c1` (centres undefined), the Potency was 4.73 µM (active). With `C[C@H](CCCC(C)(C)O)[C@H]1CC[C@H]2[C@@H]3CC=C4C[C@@H](O)CC[C@]4(C)[C@H]3CC[C@]12C` the Potency was “inactive”. With `CNC(=O)c1c(I)c(C(=O)NCC(=O)Nc2c(I)c(C(=O)O)c(I)c(C(=O)NCCO)c2I)c(I)c(N(C)C(C)=O)c1I` the Potency was “inactive”. For `C=C1CC[C@@H]2[C@](C)(CO)[C@H](O)CC[C@@]2(C)[C@@H]1C/C=C1/C(=O)OC[C@H]1O`, the Potency was “inactive”. For `C[C@H](CSC(=O)c1ccccc1)C(=O)N1C[C@@H](Sc2ccccc2)C[C@H]1C(=O)O`, the Potency was “inactive”. For `C=C[C@]1(C)C[C@@H](OC(=O)CSCCN(CC)CC)[C@]2(C)[C@H](C)CC[C@]3(CCC(=O)[C@H]32)[C@@H](C)[C@@H]1O`, the Potency was “inactive”. For `O=C(O)C1=C(CSc2nnnn2CS(=O)(=O)O)CS[C@@H]2[C@H](NC(=O)[C@H](O)c3ccccc3)C(=O)N12`, the Potency was “inactive”. In the case of `COc1cc(/C=C/C(=O)N2CCN(CC(=O)N3CCCC3)CC2)cc(OC)c1OC`, the Potency is reported as “inactive”. With `CCOC(=O)c1c[nH]c2cc(OCC(C)C)c(OCC(C)C)cc2c1=O` the Potency was “inactive”. For `CCCCCCCCCCCCCCCCCCCCCCO`, the Potency was “inactive”. With `CC1=C(/C=C/C(C)=C/C=C/C(C)=C/C(=O)Oc2c(C)c(C)c3c(c2C)CC[C@@](C)(CCC[C@H](C)CCC[C@H](C)CCCC(C)C)O3)C(C)(C)CCC1` the Potency was “inactive”. With `CC(C)CCCC(C)NC(C)C` (centres undefined) the Potency was “inactive”. In the case of `O=C(O)CCC/C=C\C[C@@H]1[C@@H](/C=C/[C@@H](O)COc2cccc(C(F)(F)F)c2)[C@H](O)C[C@@H]1O`, the Potency is reported as “inactive”. For `O=C(O)COc1ccc(CCNS(=O)(=O)c2ccccc2)s1`, the Potency was “inactive”. With `CO[C@H]1C[C@@H]2CC[C@@H](C)[C@@](O)(O2)C(=O)C(=O)N2CCCC[C@H]2C(=O)O[C@H]([C@H](C)C[C@@H]2CC[C@@H](OC(=O)C(C)(CO)CO)[C@H](OC)C2)CC(=O)[C@H](C)/C=C(\C)[C@@H](O)[C@@H](OC)C(=O)[C@H](C)C[C@H](C)/C=C/C=C/C=C/1C` the Potency was “inactive”. With `CC[C@H](C)CCCCC(=O)N[C@@H](CCN)C(=O)N[C@H](C(=O)N[C@@H](CCN)C(=O)N[C@H]1CCNC(=O)[C@@H]([C@H](C)O)NC(=O)[C@H](CCN)NC(=O)[C@H](CCN)NC(=O)[C@H](CC(C)C)NC(=O)[C@@H](CC(C)C)NC(=O)[C@H](CCN)NC1=O)[C@@H](C)O` (X2-[Dab]T[Dab][Dab][Dab][dL]L[Dab][Dab][dT]; lactam 4-C) the Potency was “inactive”. For `C#C[C@]1(O)CC[C@H]2[C@@H]3CCC4=CC(=O)CC[C@@H]4[C@H]3C(=C)C[C@@]21CC`, the Potency was “inactive”. In the case of `C=C1CC[C@H](O)CC1=C/C=C1\CCC[C@]2(C)[C@@H]([C@H](C)CCCC(C)(C)O)CC[C@@H]12`, the Potency is reported as “inactive”. With `CC(=O)Nc1c(I)c(C(=O)O)c(I)c(N(C)C(C)=O)c1I` the Potency was “inactive”. In the case of `CC1(C)S[C@@H]2[C@H](NC(=O)[C@H](N)c3ccccc3)C(=O)N2[C@H]1C(=O)OCOC(=O)[C@@H]1N2C(=O)C[C@H]2S(=O)(=O)C1(C)C`, the Potency is reported as “inactive”. In the case of `CNC(C)CCC=C(C)C` (centres undefined), the Potency is reported as “inactive”. With `Cc1c(Cl)cccc1Nc1ncccc1C(=O)O` the Potency was “inactive”. With `CN(CCO)CC(O)Cn1cnc2c1c(=O)n(C)c(=O)n2C` (centres undefined) (tested in a mixture with another compound) the Potency was “inactive”. For `CC[C@H](C)CCCCC(=O)N[C@@H](CCN)C(=O)N[C@H](C(=O)N[C@@H](CCN)C(=O)N[C@H]1CCNC(=O)[C@H]([C@@H](C)O)NC(=O)[C@H](CCN)NC(=O)[C@H](CCN)NC(=O)[C@H](CC(C)C)NC(=O)[C@@H](CC(C)C)NC(=O)[C@H](CCN)NC1=O)[C@@H](C)O` (X2-[Dab]T[Dab][Dab][Dab][dL]L[Dab][Dab]T; lactam 4-C), the Potency was “inactive”. For `CCCCCCCCCCCC(=O)OC[C@@H](O)C1OC[C@H](O)[C@H]1O` (some centres undefined), the Potency was “inactive”. In the case of `CCOc1ccc(N=Nc2ccc(N)cc2N)cc1`, the Potency is reported as 0.168 µM (active). For `FCOC(C(F)(F)F)C(F)(F)F`, the Potency was “inactive”. In the case of `CCNC(=O)[C@@H]1CCCN1C(=O)[C@H](CCCN=C(N)N)NC(=O)[C@H](CC(C)C)NC(=O)[C@@H](Cc1c[nH]c2ccccc12)NC(=O)[C@H](Cc1ccc(O)cc1)NC(=O)[C@H](CO)NC(=O)[C@H](Cc1c[nH]c2ccccc12)NC(=O)[C@H](Cc1cnc[nH]1)NC(=O)[C@@H]1CCC(=O)N1`, the Potency is reported as “inactive”. For `C[N@+]12CCCC[C@@H]1CCC(=C(c1cccs1)c1cccs1)C2`, the Potency was “inactive”. For `O=C(OC[C@H]1O[C@](O)(COC(=O)c2cccnc2)[C@@H](OC(=O)c2cccnc2)[C@@H]1OC(=O)c1cccnc1)c1cccnc1`, the Potency was “inactive”. With `COC(=O)CCC[N+](C)(C)C` the Potency was “inactive”. In the case of `CCCCCCCCCCCCCCCC(=O)OCC(COC(=O)CCCCCCCCCCCCCCC)OC(=O)CCCCCCCCCCCCCCC`, the Potency is reported as “inactive”.
